Source: PubChem BioAssay (NCI)
Where “and” joins values, the source holds several entries; their conditions need not be identical. Equal entries are not always repeated. This is part of a sample that, as a whole, favours compounds with a hit. Of some 83,000 tested, about 20% had one in any assay.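 Testing used 96-well plates and a 48-hour single-concentration exposure. Example: -40 means 40% of the starting cells died.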 Calls of active or inactive are those of the source. The calls were made as follows: active = growth percent below 10; inactive = the rest.

The molecules below were run on OVCAR-5 ovarian (assay: NCI-60 one-dose screen, 48 h (100 = growth as untreated, 0 = no growth, -100 = all killed)). Settings: 100 µM.

Compound	growth
CN(C)C(=O)c1ccc(SC(=S)NCc2ccccc2)cc1	20.1% (inactive)
COc1ccc(-c2cscc2N)cc1	78.9% (inactive)
O=C(Nc1c(Cl)cccc1Cl)Oc1cccc2cccnc12	34.1% (inactive)
O=C(Nc1cccc(Br)c1)Oc1cccc2cccnc12	9.37% (active)
O=C(O)c1c(Cl)c(Cl)c(Cl)c(Cl)c1-c1c2cc(I)c(=O)c(I)c-2oc2c(I)c(O)c(I)cc12	-42.9% (active)

The molecules below were run on OVCAR-4 ovarian in the same assay as above. Settings: 10 µM.

Compound	growth
CN(C)C(=O)c1ccc(SC(=S)NCc2ccccc2)cc1	113% (inactive)
COc1ccc(-c2cscc2N)cc1	103% (inactive)
O=C(Nc1c(Cl)cccc1Cl)Oc1cccc2cccnc12	15.9% (inactive)
O=C(Nc1cccc(Br)c1)Oc1cccc2cccnc12	80.7% (inactive)
O=C(O)c1c(Cl)c(Cl)c(Cl)c(Cl)c1-c1c2cc(I)c(=O)c(I)c-2oc2c(I)c(O)c(I)cc12	104% (inactive) and 110% (inactive) and 72.9% (inactive)

Same assay, conditions: 10 µM unless noted

Compound	growth
O=[N+]([O-])c1ccc2c(N=Nc3ccc4ccccc4c3O)c(O)cc(S(=O)(=O)O)c2c1	63% (inactive)
O=C(Nc1cccc(Br)c1)Oc1ccc(Cl)c2cccnc12	3.81% [100 µM] (active)
Oc1c(Cl)cc(Cl)c2cccnc12	50.1% (inactive) and 45.7% (inactive)
COC(=O)[C@@]12OC[C@]34[C@H]([C@@H](O)[C@@H]1O)[C@@]1(C)[C@H](O)C(=O)C=C(C)[C@@H]1C[C@H]3OC(=O)C(OC(C)=O)[C@@H]24 (stereo partly specified)	3.68% (active)
CNC(=O)N/N=C/c1ccc([N+](=O)[O-])o1	108% (inactive)
O=C1C2=C(Nc3cc([N+](=O)[O-])ccc3N2)OC1c1c2ccccc2cc2ccccc12 (stereo unspecified)	50% (inactive)
COc1cc(/C=C(/C)C[N+](=O)[O-])ccc1O	104% (inactive)
O=C(O)c1ccc2c3c(ncnc13)-c1ccccc1C2=O	91.7% (inactive)
Cc1ccc2nc(C[n+]3ccc4ccccc4c3)ccc2c1	43.8% (inactive)
C=C(Cl)C(=NC(C)(C)C)Nc1ccccc1C	91.7% (inactive)
O=C1OCc2cccc3cccc1c23	97.1% (inactive)
NC(N)=N/N=C/c1ccc([N+](=O)[O-])o1	82.8% (inactive)
N#CSCc1c(Cl)cccc1Cl	35.2% (inactive)
CC(=O)ON=C1C=CC(=C(C#N)c2ccccc2)C=C1	60.6% (inactive)
CCCCCCCCCCCCCCCCCCOP(=O)([O-])OC1CC[N+](C)(C)CC1	65.2% (inactive)
C[n+]1c(/C=C/c2ccc([N+](=O)[O-])cc2)ccc2ccccc21	105% (inactive)
c1ccc2c(c1)Nc1cc3ccccc3cc1N2	32.6% (inactive)
CCOC(=O)/C(=C\c1ccc(-c2ccccc2)cc1)C(C)=O	105% (inactive)
O=C1c2ccccc2C(=O)c2sc(Nc3ccc(Cl)cc3)nc21	1.65% (active)
COc1ccc2nc3cc(Cl)ccc3c(NCCNc3c4ccc(Cl)cc4nc4ccc(OC)cc34)c2c1	-43.6% (active)
CCOC(=O)/C=C/c1ccc([N+](=O)[O-])o1	97.4% (inactive)
COC(=O)c1nc(=S)[nH]c(C(=O)OC)c1C(=O)c1ccc2ccccc2c1	96.9% (inactive)
COc1cc(NS(C)(=O)=O)ccc1Nc1c2ccccc2nc2ccccc12	87.8% [2.5 µM] (inactive)
S=C(NCCNC(=S)[S][Sn]([c]1ccccc1)([c]1ccccc1)[c]1ccccc1)[S][Sn]([c]1ccccc1)([c]1ccccc1)[c]1ccccc1	-100% (active)
CN(C)C(=O)SC1=C(c2c(Cl)cccc2Cl)C(=O)c2ccccc21	-11.6% (active)
Cc1ccc2nc(-[n+]3cc4ccccc4cc3C)ccc2c1	28.6% (inactive)
O=C(O)C1C2CC3C(OC(=O)C31)C2Br (stereo unspecified)	114% (inactive) and 89.8% (inactive)

Same assay, conditions: 100 µM

Compound	growth
CN(C)C(=O)c1ccc(SC(=S)NCc2ccccc2)cc1	43.8% (inactive)
COc1ccc(-c2cscc2N)cc1	45.3% (inactive)
O=C(Nc1c(Cl)cccc1Cl)Oc1cccc2cccnc12	14.5% (inactive)
O=C(Nc1cccc(Br)c1)Oc1cccc2cccnc12	-4.65% (active)
O=C(O)c1c(Cl)c(Cl)c(Cl)c(Cl)c1-c1c2cc(I)c(=O)c(I)c-2oc2c(I)c(O)c(I)cc12	53.2% (inactive)

What follows are molecules tested on SK-OV-3 ovarian in the same assay as above. Settings: 10 µM.

Compound	growth
CN(C)C(=O)c1ccc(SC(=S)NCc2ccccc2)cc1	108% (inactive)
O=C(Nc1c(Cl)cccc1Cl)Oc1cccc2cccnc12	65.4% (inactive)
O=C(Nc1cccc(Br)c1)Oc1cccc2cccnc12	110% (inactive)
O=C(O)c1c(Cl)c(Cl)c(Cl)c(Cl)c1-c1c2cc(I)c(=O)c(I)c-2oc2c(I)c(O)c(I)cc12	101% (inactive) and 92.4% (inactive) and 93.1% (inactive)
